Measured values: PubChem BioAssay AID1159580 (chemical genetic matrix, 2015)
Out of some 5,500 compounds screened, about 2,000 (36%) were called active. Inconclusive results (about 18%) are left out. Cut-off read from the data, not from the text of the source: active = normalized growth mostly below about 0.91 (no sharp cut-off); inconclusive = no clear call, values can overlap the other calls; inactive = mostly above about 0.92. The list shows a part of the results.

Assay: chemical genetic growth profiling, strain panel (AID 1159580);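 note: tested at 20 µM; growth read once vehicle control cultures reached saturation at 30 °C; 1 = growth at the plate median or of vehicle wells; lower values mean less growth of the strain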
Conditions: S. cerevisiae deletion strains, growth OD

Measured: normalized growth

C=C1CC2C(CCC3(C)C(=O)CCC23)C2(C)C=CC(=O)C=C12 (stereo unspecified)
inactive: locus YAL021C, strain ccr4, active compounds read low 0.958 | locus YAL030W, strain snc1, active compounds read low 0.949 | locus YBL061C, strain skt5, active compounds read low 0.928 | locus YBR023C, strain chs3, active compounds read low 0.941 | locus YBR171W, strain sec66, active compounds read low 0.92 | locus YBR231C, strain swc5, active compounds read low 0.943 | locus YBR279W, strain paf1, active compounds read low 0.963 | locus YCL011C, strain gbp2, active compounds read low 0.935 | locus YCL016C, strain dcc1, active compounds read low 0.983 | locus YCL069W, strain vba3, active compounds read low 0.927 | locus YCR088W, strain abp1, active compounds read low 0.947 | locus YDL005C, strain med2, active compounds read low 0.942 | locus YDL040C, strain nat1, active compounds read low 0.941 | locus YDR001C, strain nth1, active compounds read low 0.936 | locus YDR069C, strain doa4, active compounds read low 0.944 | locus YDR137W, strain rgp1, active compounds read low 0.931 | locus YDR159W, strain sac3, active compounds read low 0.919 | locus YDR195W, strain ref2 0.945 | locus YDR297W, strain sur2, active compounds read low 0.946 | locus YDR335W, strain msn5, active compounds read low 0.951 | locus YEL061C, strain CIN8 (second series), active compounds read low 0.922 | locus YER015W, strain faa2, active compounds read low 0.939 | locus YER016W, strain bim1, active compounds read low 0.955 | locus YER111C, strain swi4, active compounds read low 0.945 | locus YER155C, strain BEM2 (second series), active compounds read low 0.946 | locus YFR010W, strain ubp6, active compounds read low 0.928 | locus YGL167C, strain pmr1, active compounds read low 0.928 | locus YGL173C, strain kem1, active compounds read low 0.95 | locus YGL240W, strain doc1, active compounds read low 0.95 | locus YGL253W, strain hxk2, active compounds read low 0.944 | locus YHR013C, strain ard1, active compounds read low 0.908 | locus YHR027C, strain rpn1, active compounds read low 0.93 | locus YHR142W, strain chs7, active compounds read low 0.905 | locus YJL092W, strain hpr5, active compounds read low 0.932 | locus YJL095W, strain BCK1 (second series), active compounds read low 0.952 | locus YJL115W, strain asf1, active compounds read low 0.928 | locus YJL129C, strain trk1, active compounds read low 0.96 | locus YJL154C, strain vps35, active compounds read low 0.936 | locus YJL166W, strain qcr8, active compounds read low 0.962 | locus YJL187C, strain SWE1, active compounds read low 0.939 | locus YKL160W, strain elf1, active compounds read low 0.998 | locus YKR026C, strain gcn3, active compounds read low 0.939 | locus YKR091W, strain srl3, active compounds read low 0.95 | locus YLL001W, strain dnm1, active compounds read low 1.01 | locus YLL026W, active compounds read low 0.936 | locus YLL041C, strain sdh2, active compounds read low 0.939 | locus YLR027C, strain aat2, active compounds read low 0.98 | locus YLR221C, strain rsa3, active compounds read low 0.992 | locus YLR258W, strain gsy2, active compounds read low 0.945 | locus YLR262C, strain YPT6 (second series), active compounds read low 0.925 | locus YLR320W, strain mms22, active compounds read low 0.991 | locus YLR342W, strain FKS1, active compounds read low 0.929 | locus YLR357W, strain rsc2, active compounds read low 0.991 | locus YLR370C, strain arc18, active compounds read low 0.937 | locus YLR384C, strain iki3, active compounds read low 0.925 | locus YML120C, strain ndi1, active compounds read low 0.96 | locus YMR058W, strain fet3, active compounds read low 0.929 | locus YMR125W, strain sto1, active compounds read low 0.989 | locus YMR129W, active compounds read low 0.928 | locus YMR205C, strain PFK2, active compounds read low 0.992 | locus YMR231W, strain pep5, active compounds read low 0.946 | locus YNL209W, strain ssb2, active compounds read low 0.957 | locus YNL248C, strain rpa49, active compounds read low 1 | locus YNL322C, strain KRE1 (second series), active compounds read low 0.934 | locus YNR049C, strain mso1, active compounds read low 0.932 | locus YOR070C, strain gyp1, active compounds read low 0.938 | locus YOR080W, strain dia2, active compounds read low 0.934 | locus YOR083W, strain WHI5, active compounds read low 0.994 | locus YOR106W, strain vam3, active compounds read low 0.969 | locus YOR265W, strain rbl2, active compounds read low 0.948 | locus YOR270C, strain vph1, active compounds read low 0.895 | locus YOR290C, strain snf2, active compounds read low 0.941 | locus YPL051W, strain arl3, active compounds read low 0.988 | locus YPL078C, strain atp4, active compounds read low 1 | locus YPL106C, strain sse1, active compounds read low 0.95 | locus YPL240C, strain hsp82, active compounds read low 0.969
active: locus YAL026C, strain drs2, active compounds read low 0.905 | locus YBR009C, strain hhf1, active compounds read low 0.85 | locus YDR334W, strain swr1, active compounds read low 0.896 | locus YDR392W, strain spt3, active compounds read low 0.733 | locus YEL003W, strain gim4, active compounds read low 0.912 | locus YEL037C, strain rad23, active compounds read low 0.917 | locus YGL227W, strain vid30, active compounds read low 0.874 | locus YJL164C, strain tpk1, active compounds read low 0.916 | locus YNL071W, strain lat1, active compounds read low 0.883 | locus YOR001W, strain rrp6, active compounds read low 0.881
